# Measured values taken from ChEMBL document CHEMBL1157539, “Thousands of chemical starting points for antimalarial lead identification” (Nature, 2010).
# Tested on: Plasmodium falciparum
# Assay: GSK_TCMDC: Inhibition of Plasmodium falciparum 3D7 in whole red blood cells, using parasite LDH activity as an index of growth. Test compounds present at 2uM
# Type: functional
row,SMILES,Inhibition
1,O=C(Nc1ccc([N+](=O)[O-])cc1Br)c1cc2ccccc2nc1Cl,97%
2,Cc1ccccc1C1CCN(c2ccc(C(=O)Nc3ccccc3)cn2)CC1.O=C(O)C(F)(F)F,95%
3,COc1ccc(-n2cc(C(=O)c3cc(Br)ccc3O)cc(C#N)c2=O)cc1Cl,99%
4,O=S(=O)(Nc1ccc(CCN2CCC(N3CCCCC3)CC2)cc1)c1cccc(C(F)(F)F)c1,100%
5,CC1CCCN(S(=O)(=O)c2cc(Br)cc3c2N(C(=O)C2CC2)CC3)C1 (centres undefined),83%
6,CC(C)(C)c1ccc2[nH]c(-c3ccc(C(=O)NCc4cccc(C(F)(F)F)c4)cc3)nc2c1,98%
7,Cc1cc(C(=O)CN2C(=O)NC3(CCCc4ccccc43)C2=O)c(C)n1Cc1ccc(F)cc1 (centres undefined),92%
8,O=C(Nc1ccc2c(c1)OCCO2)c1cc(-c2cccnc2)nc2ccc(Cl)cc12,95%
9,Cc1c(Cn2nc(Cl)c(N3CCNCC3)cc2=O)cccc1NC(=O)Nc1ccc(-c2ccccc2)cc1.O=C(O)C(F)(F)F,80%
10,C=CCc1cc(Cc2cnc(N)nc2N)cc(CCC)c1OC,83%
11,Cl.Clc1cc(Br)ccc1-c1ccc(CNCC2CCNCC2)o1,96%
12,CCN(CC)CCCN(Cc1ccc(-c2ccc(C(F)(F)F)cc2)cc1)C(=O)Cn1c(SCc2cccc(F)c2F)cc(=O)c2ccccc21.O=C(O)C(O)C(O)C(=O)O,87%
13,C=CCN1CCC(N(Cc2cccc(Oc3ccccc3)c2)C(=O)C(c2ccccc2)c2ccccc2)CC1,87%
14,CC(=O)Nc1ccc2[nH]cc(C3CCN(CC4CCC(NC(=O)/C=C/c5ccc(Cl)c(Cl)c5)CC4)CC3)c2n1 (centres undefined),100%
15,Cl.NC(=O)c1cccc(Nc2nccc(Nc3ccc(Oc4cccc(Cl)c4)c(Cl)c3)n2)c1,93%
16,Cl.O=c1cc(NCCCNCc2sc(Br)c(Br)c2Br)[nH]c2ccccc12,90%
17,Cc1cccc2nc(-c3cccc(-c4ccc(NC(=O)CN5CCN(C)CC5)cc4)c3)[nH]c12,100%
18,O=C(N[C@@H](Cc1ccccc1)C(=O)NCc1cccc2ccccc12)c1ccc(O)c(-c2ccc(Cl)c(Cl)c2)c1,100%
19,CCN(CC)CCN(Cc1ccc(-c2ccc(C(F)(F)F)cc2)cc1)C(=O)Cn1c(CCc2cc(F)c(F)cc2F)nc(=O)c2ccccc21.O=C(O)C(O)C(O)C(=O)O,99%
20,Cc1cc(NC(=O)Nc2ccc3ncccc3c2)c2ccccc2n1,93%

row,SMILES,Inhibition
1,CC1(C)N=C(N)N=C(N)N1c1ccc(Cl)c(Cl)c1.Cl,95%
2,C[C@@H](CNc1ccnc(Nc2ccc3[nH]c(=O)[nH]c3c2)n1)c1ccccc1,100%
3,CCOC(=O)NC1=NC(=N)N(OCCCOc2cc(Cl)c(Cl)cc2Cl)C(C)(C)N1,97%
4,COC(=O)c1ccc(OCC(C)NCC(O)c2cccc(C(F)(F)F)c2)cc1.O=C(O)/C=C/C(=O)O (centres undefined),94%
5,CC(C)CNCc1cccc(-c2ccc(CN(CCCN3CCN(C)CC3)C(=O)/C=C/c3ccccc3)cc2)c1.O=C(O)C(F)(F)F,92%
6,Cc1cccc2nc(-c3ccc(-c4cccc(CNCCNC(=O)c5ccnn5C)c4)cc3)[nH]c12.O=C(O)C(F)(F)F,100%
7,O=C(CSc1nccn1C1CCCC1)Nc1cc(C(F)(F)F)ccc1Cl,96%
8,Cc1nc(-c2cccc(Nc3nccc(NCC(O)c4cccc(C(F)(F)F)c4)n3)c2)cs1 (centres undefined),100%
9,CC(C)n1c(CC2CCN(CC3CCN(C(=O)/C=C/c4ccc(Cl)c(Cl)c4)CC3)CC2)nc2ccccc21,100%
10,COC(=O)c1cccc(CNCc2cccc(-c3cccc(-c4nc5ccccc5[nH]4)c3)c2)c1.O=C(O)C(F)(F)F,95%
11,CN1CCN(c2ccnc3cc4c(cc23)N(C(=O)Nc2ccc(-c3ccncc3)c3ccccc23)CC4)CC1.Cl,100%
12,N#CN1CC[C@@H](NS(=O)(=O)Cc2ccc(Cl)c(Cl)c2)C1,94%
13,COc1ccc(NC(=O)[C@H](Cc2ccccc2)Nc2cc(C)nc(NCC3CCCCC3)n2)cc1.O=C(O)C(F)(F)F,100%
14,O=C(NC1CCN(Cc2ccccc2)CC1)c1cccc(-c2nc3ccc(Cl)cc3[nH]2)c1,98%
15,CCn1c(Sc2ccc([N+](=O)[O-])c(C#N)c2)nnc1-c1ccc(Cl)cc1,93%
16,Cc1cccc2nc(-c3ccc(-c4ccc(NC(=O)NCc5ccc(F)cc5)cc4)cc3)[nH]c12,100%
17,OC(c1nnc(S)n1-c1ccccc1)C(O)c1nnc(S)n1-c1ccccc1 (centres undefined),92%
18,CC(C)C[C@H](NC(=O)c1cc2ccccc2s1)C(=O)N[C@H]1CCN(Cc2ccc(I)c(OCCN3CCCC3)c2)C1.O=C(O)C(F)(F)F,92%
19,CCCCc1ccc2[nH]c(NC(=O)OC)nc2c1 [PARBENDAZOLE],98%
